# Test results: the supplement of paper PMC8728848
# This excerpt belongs to a sample that is enriched for the strongest signals.
# B1: SP15308B-bot-339-22-339 (Bacteroides ovatus) (protein)
# chain: NEWEDEQYEQYVSFKAPIASGSDGVTTIYVRYKDNGKVTYQLPIIVSGSTVNSQDRDIHIAVDKDTLKTLNIERFSLYRPELWYTEMEEDKYEFPETVHIPAGSCVELLNIDFNLQDIDMLEKWVLPLTIVDDGSYAYQSHPRKNYAKALLKVVPFNNYSGSYTASSMKVYTYINGKPDTNARTTDKRTGYVVDNNSIFFYAGLINEDMDKDMRKKYKINVHFKEDGTLDMKQDDPSNEMEFELIGTPTYSSTSVMDATRPYLERRYVQIMFEYDFQDFTYGGSGTEVIPIKYRVAGSMTLLRNINTQIPDEDQQIEW
# Legend:
# Assay in all cases: glycan array binding signal (z-score within array); higher = stronger binding
# Settings in all cases: glycan notation: IUPAC condensed, linker removed
# [1] = biological target: Fuc(a1-2)Gal(b1-4)[Fuc(a1-3)]GlcNAc(b1-3)Gal(b1-4)[Fuc(a1-3)]GlcNAc
# Summary of the method: (§1)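 The Consortium for Functional Glycomics database supplied 3228 glycan arrays, of which those lacking an available protein sequence were dropped. The binding signal, a within-array Z-score, was averaged across arrays of the same protein sequence and across linkers. Negative scores can be read as non-binding.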
# [2] = biological target: Fuc(a1-2)[Gal(a1-3)]Gal(b1-3)GalNAc(b1-3)Gal(a1-4)Gal(b1-4)Glc
# Summary of the method: as §1
# [3] = biological target: Fuc(a1-2)[Gal(a1-3)]Gal(b1-4)GlcNAc(b1-2)Man(a1-3)[Fuc(a1-2)[Gal(a1-3)]Gal(b1-4)GlcNAc(b1-2)Man(a1-6)]Man(b1-4)GlcNAc(b1-4)[Fuc(a1-6)]GlcNAc
# Summary of the method: as §1
# [4] = biological target: Fuc(a1-2)[Gal(a1-3)]Gal(b1-4)GlcNAc(b1-3)GalNAc
# Summary of the method: as §1
# [5] = biological target: Fuc(a1-2)[GalNAc(a1-3)]Gal(b1-3)GlcNAc(b1-2)Man(a1-3)[Fuc(a1-2)[GalNAc(a1-3)]Gal(b1-3)GlcNAc(b1-2)Man(a1-6)]Man(b1-4)GlcNAc(b1-4)[Fuc(a1-6)]GlcNAc
# Summary of the method: as §1
# [6] = biological target: Fuc(a1-2)[GalNAc(a1-3)]Gal(b1-4)GlcNAc(b1-2)Man(a1-3)[Fuc(a1-2)[GalNAc(a1-3)]Gal(b1-4)GlcNAc(b1-2)Man(a1-6)]Man(b1-4)GlcNAc(b1-4)[Fuc(a1-6)]GlcNAc
# Summary of the method: as §1
# [7] = biological target: Fuc(a1-2)[GalNAc(b1-3)]Gal
# Summary of the method: as §1
# Fuc(a1-4)GlcNAc = biological target: Fuc(a1-4)GlcNAc
# Summary of the method: as §1
# Gal(a1-3)Gal = biological target: Gal(a1-3)Gal
# Summary of the method: as §1
# [8] = biological target: Gal(a1-3)Gal(b1-4)GlcNAc(b1-2)Man(a1-3)[Gal(a1-3)Gal(b1-4)GlcNAc(b1-2)Man(a1-6)]Man(b1-4)GlcNAc(b1-4)GlcNAc
# Summary of the method: as §1
# [9] = biological target: Gal(b1-3)GlcNAc(b1-3)Gal(b1-4)GlcNAc(b1-6)[Gal(b1-3)GlcNAc(b1-3)]Gal(b1-4)Glc
# Summary of the method: as §1
# [10] = biological target: Gal(b1-3)GlcNAc(b1-3)Gal(b1-4)[Fuc(a1-3)]GlcNAc
# Summary of the method: as §1
# [11] = biological target: Gal(b1-3)[Fuc(a1-4)]GlcNAc
# Summary of the method: as §1
# [12] = biological target: Gal(b1-4)GlcNAc(b1-2)Man(a1-3)[Gal(b1-4)GlcNAc(b1-2)Man(a1-6)]Man(b1-4)GlcNAc(b1-4)GlcNAc
# Summary of the method: as §1
# [13] = biological target: Gal(b1-4)GlcNAc(b1-3)Gal(b1-4)GlcNAc(b1-2)Man(a1-3)[Gal(b1-4)GlcNAc(b1-3)Gal(b1-4)GlcNAc(b1-2)Man(a1-6)]Man(b1-4)GlcNAc(b1-4)GlcNAc
# Summary of the method: as §1
# [14] = biological target: Gal(b1-4)GlcNAc(b1-3)Gal(b1-4)GlcNAc(b1-2)Man(a1-3)[Gal(b1-4)GlcNAc(b1-3)Gal(b1-4)GlcNAc(b1-2)Man(a1-6)]Man(b1-4)GlcNAc(b1-4)[Fuc(a1-6)]GlcNAc
# Summary of the method: as §1
# [15] = biological target: Gal(b1-4)GlcNAc(b1-3)Gal(b1-4)GlcNAc(b1-3)Gal(b1-4)GlcNAc(b1-2)[Gal(b1-4)GlcNAc(b1-3)Gal(b1-4)GlcNAc(b1-3)Gal(b1-4)GlcNAc(b1-6)]Man(a1-6)[Gal(b1-4)GlcNAc(b1-3)Gal(b1-4)GlcNAc(b1-3)Gal(b1-4)GlcNAc(b1-2)Man(a1-3)]Man(b1-4)GlcNAc(b1-4)[Fuc(a1-6)]GlcNAc
# Summary of the method: as §1
# [16] = biological target: Gal(b1-4)GlcNAc(b1-3)Gal(b1-4)GlcNAc(b1-3)Gal(b1-4)GlcNAc(b1-3)Gal(b1-4)GlcNAc(b1-2)Man(a1-3)[Gal(b1-4)GlcNAc(b1-3)Gal(b1-4)GlcNAc(b1-3)Gal(b1-4)GlcNAc(b1-3)Gal(b1-4)GlcNAc(b1-2)Man(a1-6)]Man(b1-4)GlcNAc(b1-4)[Fuc(a1-6)]GlcNAc
# Summary of the method: as §1
# [17] = biological target: Gal(b1-4)GlcNAc(b1-3)Gal(b1-4)GlcNAc(b1-3)Gal(b1-4)GlcNAc(b1-3)Gal(b1-4)GlcNAc(b1-3)Gal(b1-4)GlcNAc(b1-2)Man(a1-3)[Gal(b1-4)GlcNAc(b1-3)Gal(b1-4)GlcNAc(b1-3)Gal(b1-4)GlcNAc(b1-3)Gal(b1-4)GlcNAc(b1-3)Gal(b1-4)GlcNAc(b1-2)Man(a1-6)]Man(b1-4)GlcNAc(b1-4)GlcNAc
# Summary of the method: as §1
# [18] = biological target: Gal(b1-4)GlcNAc(b1-3)Gal(b1-4)GlcNAc(b1-3)Gal(b1-4)GlcNAc(b1-3)Gal(b1-4)GlcNAc(b1-3)Gal(b1-4)GlcNAc(b1-2)Man(a1-3)[Gal(b1-4)GlcNAc(b1-3)Gal(b1-4)GlcNAc(b1-3)Gal(b1-4)GlcNAc(b1-3)Gal(b1-4)GlcNAc(b1-3)Gal(b1-4)GlcNAc(b1-2)Man(a1-6)]Man(b1-4)GlcNAc(b1-4)[Fuc(a1-6)]GlcNAc
# Summary of the method: as §1
# [19] = biological target: Gal(b1-4)GlcNAc(b1-3)Gal(b1-4)GlcNAc(b1-3)Gal(b1-4)GlcNAc(b1-3)Gal(b1-4)GlcNAc(b1-3)Gal(b1-4)GlcNAc(b1-3)Gal(b1-4)GlcNAc(b1-2)Man(a1-3)[Gal(b1-4)GlcNAc(b1-3)Gal(b1-4)GlcNAc(b1-3)Gal(b1-4)GlcNAc(b1-3)Gal(b1-4)GlcNAc(b1-3)Gal(b1-4)GlcNAc(b1-3)Gal(b1-4)GlcNAc(b1-2)Man(a1-6)]Man(b1-4)GlcNAc(b1-4)GlcNAc
# Summary of the method: as §1
# [20] = biological target: Gal(b1-4)GlcNAc(b1-6)GalNAc
# Summary of the method: as §1
# Gal3S(b1-4)Glc6S = biological target: Gal3S(b1-4)Glc6S
# Summary of the method: as §1
# Gal6S(b1-4)GlcNAc = biological target: Gal6S(b1-4)GlcNAc
# Summary of the method: as §1
# Gal6S(b1-4)GlcNAc6S = biological target: Gal6S(b1-4)GlcNAc6S
# Summary of the method: as §1
binder,measurement,setting,value
B1,glycan array binding signal (z-score),[1],-0.601
same,glycan array binding signal (z-score),[2],-0.087
same,glycan array binding signal (z-score),[3],0.241
same,glycan array binding signal (z-score),[4],-0.515
same,glycan array binding signal (z-score),[5],-0.323
same,glycan array binding signal (z-score),[6],-0.388
same,glycan array binding signal (z-score),[7],0.15
same,glycan array binding signal (z-score),Fuc(a1-4)GlcNAc,2.58
same,glycan array binding signal (z-score),Gal(a1-3)Gal,0.449
same,glycan array binding signal (z-score),[8],3.88
same,glycan array binding signal (z-score),[9],-0.129
same,glycan array binding signal (z-score),[10],-0.548
same,glycan array binding signal (z-score),[11],-0.425
same,glycan array binding signal (z-score),[12],-0.534
same,glycan array binding signal (z-score),[13],2.8
same,glycan array binding signal (z-score),[14],2.57
same,glycan array binding signal (z-score),[15],2.24
same,glycan array binding signal (z-score),[16],7.12
same,glycan array binding signal (z-score),[17],1.84
same,glycan array binding signal (z-score),[18],0.658
same,glycan array binding signal (z-score),[19],6.94
same,glycan array binding signal (z-score),[20],0.182
same,glycan array binding signal (z-score),Gal3S(b1-4)Glc6S,-0.337
same,glycan array binding signal (z-score),Gal6S(b1-4)GlcNAc,1.87
same,glycan array binding signal (z-score),Gal6S(b1-4)GlcNAc6S,-0.252
